From PubChem BioAssay (NCI)
Compounds without any hit were thinned out: in the full panel of roughly 79,000, 15% have a hit. Values without a mark were called inactive. Calls of active or inactive are those of the source. Cut-off read from the data, not from the text of the source: active = growth inhibition above about 70%; inactive = the rest.

Tests used:
[1] = NCI Yeast Anticancer Drug Screen. Data for the rad52 strain (AID 147);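 note: 0% = growth of vehicle-treated control cultures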; settings: S. cerevisiae rad52 mutant growth inhibition, active compounds read high
Outline: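 Inhibition of yeast growth, referenced to vehicle controls, was the measured output for a strain with defective DNA damage repair.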

[2] = NCI Yeast Anticancer Drug Screen. Data for the wt1 strain (AID 149);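 note: 0% = growth of vehicle-treated wt1 cultures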; settings: S. cerevisiae wt1 strain (SPY 50644) growth inhibition, active compounds read high
Outline: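 Compounds are added to wt1 yeast cultures. Growth is then measured. Inhibition is expressed relative to vehicle-treated controls.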

[3] = NCI Yeast Anticancer Drug Screen. Data for the rad50EPP+ strain (AID 151);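 note: 0% = growth of vehicle-treated control cultures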; settings: S. cerevisiae rad50 mutant strain, active compounds read high
Outline: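 Genetically defined yeast (rad50EPP+, DNA damage repair alteration) is grown with compound, and inhibition of growth is expressed relative to vehicle-treated controls.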

[4] = NCI Yeast Anticancer Drug Screen. Data for the mgt1 strain (AID 153); settings: S. cerevisiae mgt1 mutant growth inhibition, active compounds read high
Outline: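 In the mgt1 strain, test compounds were added and growth inhibition was determined relative to vehicle-treated controls.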

[5] = NCI Yeast Anticancer Drug Screen. Data for the rad50 strain (AID 155);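 note: 0% = growth of vehicle-only cultures of the same strain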; settings: S. cerevisiae rad50 strain growth inhibition, active compounds read high
Outline: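 Inhibition values express reduced yeast growth in compound-treated cultures relative to vehicle-treated controls.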

[6] = NCI Yeast Anticancer Drug Screen. Data for the mec2-1 strain (AID 157); settings: S. cerevisiae mec2-1 strain, active compounds read high
Outline: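 Each compound was tested on mec2-1 yeast, a strain altered in DNA damage repair or cell cycle control. Growth inhibition is reported relative to vehicle.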

[7] = NCI Yeast Anticancer Drug Screen. Data for the rad14 strain (AID 159);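 note: 0% = growth of vehicle-treated control cultures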; settings: S. cerevisiae rad14 strain growth inhibition, active compounds read high
Outline: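 A mutant yeast strain defective in DNA damage repair is treated with compound; inhibition of its growth is scored against untreated, vehicle-exposed cultures.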

[8] = NCI Yeast Anticancer Drug Screen. Data for the sgs1 mgt1 strain (AID 161);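 note: 0% = growth of cultures given vehicle only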; settings: S. cerevisiae sgs1 mgt1 strain, active compounds read high
Outline: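 Mutant yeast exposed to compound; growth scored against vehicle-only wells.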

[9] = NCI Yeast Anticancer Drug Screen. Data for the CLN2oe strain (AID 163);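 note: 0% = growth of vehicle-only control cultures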; settings: S. cerevisiae CLN2oe strain, active compounds read high
Outline: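 First, the altered yeast strain was treated with each compound; second, its growth was measured; finally, inhibition was derived by comparison with vehicle controls.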

[10] = NCI Yeast Anticancer Drug Screen. Data for the cln2 rad14 strain (AID 165);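 note: 0% = growth equal to vehicle treated cultures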; settings: S. cerevisiae cln2 rad14 strain, active compounds read high
Outline: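 Test compounds were added to cln2 rad14 yeast cultures; inhibition of growth was then determined by comparison with vehicle treatment.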

[11] = NCI Yeast Anticancer Drug Screen. Data for the bub3 strain (AID 167); settings: S. cerevisiae bub3 mutant strain, active compounds read high
Outline: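 Steps: expose the mutant yeast strain to compound; grow alongside vehicle-treated cultures; measure growth; express inhibition against the vehicle cultures.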

[12] = NCI Yeast Anticancer Drug Screen. Data for the wt2 strain (AID 169);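 note: 0% = growth of vehicle-treated yeast cultures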; settings: S. cerevisiae wt2 strain growth inhibition, active compounds read high
Outline: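 The panel's yeast strains carry defined changes in DNA repair or cell cycle genes. Each strain is grown with compound, and growth loss is scored relative to vehicle.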

[13] = NCI Yeast Anticancer Drug Screen. Data for the mlh1 strain (AID 171);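 note: 0% = growth of vehicle-treated control cultures of the same strain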; settings: S. cerevisiae mlh1 strain growth inhibition, active compounds read high
Outline: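 Inhibition values reflect reduced yeast growth in the presence of compound, referenced to vehicle controls, using a strain chosen for its alteration in DNA repair or cell cycle control.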

[14] = NCI Yeast Anticancer Drug Screen. Data for the mlh1 rad18 strain (AID 175); settings: S. cerevisiae mlh1 rad18 strain growth inhibition, active compounds read high
Outline: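 Inhibition values reflect reduced growth of mutant yeast versus vehicle-treated controls following compound exposure; the mutations affect DNA damage repair.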

[15] = NCI Yeast Anticancer Drug Screen. Data for the rad18 strain (AID 177); settings: S. cerevisiae rad18 mutant growth inhibition, active compounds read high
Outline: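 Steps: expose repair-mutant yeast to compound; measure growth; express as inhibition relative to vehicle control.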

[16] = at 5.0 µM (retest, dose inferred, filed as 0.5)
[17] = at 50.0 µM (retest, dose inferred, filed as 5.0)

## COc1ccc(C(=O)/C=C\c2ccc(Cl)c(Cl)c2)cc1
[1]; at 1.2 µM
  growth inhibition: 16%
[1]; at 3.7 µM
  growth inhibition: 15%
[1]; at 11.0 µM
  growth inhibition: 19%
[1]; at 33.0 µM
  growth inhibition: 34%
[1]; at 100.0 µM
  growth inhibition: 56%
[2]; at 1.2 µM
  growth inhibition: 26%
[2]; at 3.7 µM
  growth inhibition: 26%
[2]; at 11.0 µM
  growth inhibition: 29%
[2]; at 33.0 µM
  growth inhibition: 43%
[2]; at 100.0 µM
  growth inhibition: 81% (active)
[3]; at 1.2 µM
  growth inhibition: 12%
[3]; at 3.7 µM
  growth inhibition: 10%
[3]; at 11.0 µM
  growth inhibition: 16%
[3]; at 33.0 µM
  growth inhibition: 31%
[3]; at 100.0 µM
  growth inhibition: 24%
[4]; at 1.2 µM
  growth inhibition: 7%
[4]; at 3.7 µM
  growth inhibition: -38%
[4]; at 11.0 µM
  growth inhibition: -4%
[4]; at 33.0 µM
  growth inhibition: 25%
[4]; at 100.0 µM
  growth inhibition: 70% (active)
[5]; at 1.2 µM
  growth inhibition: 4%
[5]; at 3.7 µM
  growth inhibition: 7%
[5]; [16]
  growth inhibition: 53%
[5]; at 11.0 µM
  growth inhibition: 6%
[5]; at 33.0 µM
  growth inhibition: 34%
[5]; [17]
  growth inhibition: 68%
[5]; at 50.0 µM
  growth inhibition: 69.5%
[5]; at 100.0 µM
  growth inhibition: 71% (active)
[6]; at 1.2 µM
  growth inhibition: -7%
[6]; at 3.7 µM
  growth inhibition: 0%
[6]; [16]
  growth inhibition: 47%
[6]; at 11.0 µM
  growth inhibition: 7%
[6]; at 33.0 µM
  growth inhibition: 23%
[6]; [17]
  growth inhibition: 58%
[6]; at 50.0 µM
  growth inhibition: 59.6%
[6]; at 100.0 µM
  growth inhibition: 68%
[7]; at 1.2 µM
  growth inhibition: -19%
[7]; at 3.7 µM
  growth inhibition: -20%
[7]; at 11.0 µM
  growth inhibition: -30%
[7]; at 33.0 µM
  growth inhibition: -17%
[7]; at 100.0 µM
  growth inhibition: 42%
[8]; [16]
  growth inhibition: -18%
[8]; [17]
  growth inhibition: 80% (active)
[8]; at 50.0 µM
  growth inhibition: 70.8% (active)
[9]; at 1.2 µM
  growth inhibition: 12%
[9]; at 3.7 µM
  growth inhibition: 10%
[9]; at 11.0 µM
  growth inhibition: 8%
[9]; at 33.0 µM
  growth inhibition: 22%
[9]; at 100.0 µM
  growth inhibition: 69%
[10]; [16]
  growth inhibition: 18%
[10]; [17]
  growth inhibition: 77% (active)
[10]; at 50.0 µM
  growth inhibition: 57.6%
[11]; at 1.2 µM
  growth inhibition: 0%
[11]; at 3.7 µM
  growth inhibition: 2%
[11]; [16]
  growth inhibition: 12%
[11]; at 11.0 µM
  growth inhibition: -3%
[11]; at 33.0 µM
  growth inhibition: 29%
[11]; [17]
  growth inhibition: 80% (active)
[11]; at 50.0 µM
  growth inhibition: 74.6% (active)
[11]; at 100.0 µM
  growth inhibition: 67%
[12]; at 1.2 µM
  growth inhibition: 15%
[12]; at 3.7 µM
  growth inhibition: 0%
[12]; at 11.0 µM
  growth inhibition: 12%
[12]; at 33.0 µM
  growth inhibition: 37%
[12]; at 100.0 µM
  growth inhibition: 76% (active)
[13]; at 1.2 µM
  growth inhibition: 11%
[13]; at 3.7 µM
  growth inhibition: 12%
[13]; at 11.0 µM
  growth inhibition: -11%
[13]; at 33.0 µM
  growth inhibition: 15%
[13]; at 100.0 µM
  growth inhibition: 64%
[14]; [16]
  growth inhibition: 39%
[14]; [17]
  growth inhibition: 72% (active)
[14]; at 50.0 µM
  growth inhibition: 63.5%
[15]; at 1.2 µM
  growth inhibition: -17%
[15]; at 3.7 µM
  growth inhibition: -35%
[15]; at 11.0 µM
  growth inhibition: -44%
[15]; at 33.0 µM
  growth inhibition: -6%
[15]; at 100.0 µM
  growth inhibition: 52%

## O/N=c1/ccn(O)c2ccccc12
[1]; at 1.2 µM
  growth inhibition: 49%
[1]; at 3.7 µM
  growth inhibition: 91% (active)
[1]; at 11.0 µM
  growth inhibition: 95% (active)
[1]; at 33.0 µM
  growth inhibition: 96% (active)
[1]; at 100.0 µM
  growth inhibition: 95% (active)
[2]; at 1.2 µM
  growth inhibition: 0%
[2]; at 3.7 µM
  growth inhibition: 8%
[2]; at 11.0 µM
  growth inhibition: 20%
[2]; at 33.0 µM
  growth inhibition: 43%
[2]; at 100.0 µM
  growth inhibition: 61%
[3]; at 1.2 µM
  growth inhibition: 87% (active)
[3]; at 3.7 µM
  growth inhibition: 96% (active)
[3]; at 11.0 µM
  growth inhibition: 97% (active)
[3]; at 33.0 µM
  growth inhibition: 97% (active)
[3]; at 100.0 µM
  growth inhibition: 97% (active)
[4]; at 1.2 µM
  growth inhibition: -1%
[4]; at 3.7 µM
  growth inhibition: 7%
[4]; at 11.0 µM
  growth inhibition: 23%
[4]; at 33.0 µM
  growth inhibition: 51%
[4]; at 100.0 µM
  growth inhibition: 84% (active)
[5]; at 1.2 µM
  growth inhibition: 74% (active)
[5]; at 3.7 µM
  growth inhibition: 96% (active)
[5]; [16]
  growth inhibition: 89% (active)
[5]; at 11.0 µM
  growth inhibition: 95% (active)
[5]; at 33.0 µM
  growth inhibition: 96% (active)
[5]; [17]
  growth inhibition: 95% (active)
[5]; at 50.0 µM
  growth inhibition: 96.3% (active)
[5]; at 100.0 µM
  growth inhibition: 96% (active)
[6]; at 1.2 µM
  growth inhibition: 51%
[6]; at 3.7 µM
  growth inhibition: 97% (active)
[6]; [16]
  growth inhibition: 94% (active)
[6]; at 11.0 µM
  growth inhibition: 98% (active)
[6]; at 33.0 µM
  growth inhibition: 98% (active)
[6]; [17]
  growth inhibition: 98% (active)
[6]; at 50.0 µM
  growth inhibition: 97.5% (active)
[6]; at 100.0 µM
  growth inhibition: 98% (active)
[7]; at 1.2 µM
  growth inhibition: 96% (active)
[7]; at 3.7 µM
  growth inhibition: 99% (active)
[7]; at 11.0 µM
  growth inhibition: 99% (active)
[7]; at 33.0 µM
  growth inhibition: 99% (active)
[7]; at 100.0 µM
  growth inhibition: 99% (active)
[8]; [16]
  growth inhibition: 87% (active)
[8]; [17]
  growth inhibition: 95% (active)
[8]; at 50.0 µM
  growth inhibition: 97% (active)
[9]; at 1.2 µM
  growth inhibition: -8%
[9]; at 3.7 µM
  growth inhibition: -5%
[9]; at 11.0 µM
  growth inhibition: 8%
[9]; at 33.0 µM
  growth inhibition: 37%
[9]; at 100.0 µM
  growth inhibition: 58%
[10]; [16]
  growth inhibition: 98% (active)
[10]; [17]
  growth inhibition: 99% (active)
[10]; at 50.0 µM
  growth inhibition: 98.8% (active)
[11]; at 1.2 µM
  growth inhibition: -5%
[11]; at 3.7 µM
  growth inhibition: 5%
[11]; [16]
  growth inhibition: 11%
[11]; at 11.0 µM
  growth inhibition: 24%
[11]; at 33.0 µM
  growth inhibition: 54%
[11]; [17]
  growth inhibition: 72% (active)
[11]; at 50.0 µM
  growth inhibition: 83.2% (active)
[11]; at 100.0 µM
  growth inhibition: 79% (active)
[12]; at 1.2 µM
  growth inhibition: -1%
[12]; at 3.7 µM
  growth inhibition: 14%
[12]; at 11.0 µM
  growth inhibition: 20%
[12]; at 33.0 µM
  growth inhibition: 39%
[12]; at 100.0 µM
  growth inhibition: 58%
[13]; at 1.2 µM
  growth inhibition: 2%
[13]; at 3.7 µM
  growth inhibition: 15%
[13]; at 11.0 µM
  growth inhibition: 30%
[13]; at 33.0 µM
  growth inhibition: 53%
[13]; at 100.0 µM
  growth inhibition: 83% (active)
[14]; [16]
  growth inhibition: 82% (active)
[14]; [17]
  growth inhibition: 97% (active)
[14]; at 50.0 µM
  growth inhibition: 97.5% (active)
[15]; at 1.2 µM
  growth inhibition: 96% (active)
[15]; at 3.7 µM
  growth inhibition: 98% (active)
[15]; at 11.0 µM
  growth inhibition: 97% (active)
[15]; at 33.0 µM
  growth inhibition: 97% (active)
[15]; at 100.0 µM
  growth inhibition: 97% (active)
